Test results reported in PubChem BioAssay AID1159580 (chemical genetic matrix, 2015).
Among all 5,500 compounds or so, about 2,000 (36%) were called active. Inconclusive results (about 18%) are left out. No stated cut-off is given here; in the data, active means normalized growth mostly below about 0.91 (no sharp cut-off); inconclusive means no clear call, values can overlap the other calls; inactive means mostly above about 0.92. Some of the results follow.

Assay: chemical genetic growth profiling, strain panel (AID 1159580);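 further: tested at 20 µM; growth read once vehicle control cultures reached saturation at 30 °C; 1 = growth at the plate median or of vehicle wells; lower values mean less growth of the strain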
Conditions: S. cerevisiae deletion strains, growth OD
[1] = locus YAL021C, strain ccr4, hits give low values
[2] = locus YAL026C, strain drs2, hits give low values
[3] = locus YAL030W, strain snc1, hits give low values
[4] = locus YBL061C, strain skt5, hits give low values
[5] = locus YBR009C, strain hhf1, hits give low values
[6] = locus YBR023C, strain chs3, hits give low values
[7] = locus YBR171W, strain sec66, hits give low values
[8] = locus YBR231C, strain swc5, hits give low values
[9] = locus YBR279W, strain paf1, hits give low values
[10] = locus YCL011C, strain gbp2, hits give low values
[11] = locus YCL016C, strain dcc1, hits give low values
[12] = locus YCL061C, strain MRC1, hits give low values
[13] = locus YCL069W, strain vba3, hits give low values
[14] = locus YCR088W, strain abp1, hits give low values
[15] = locus YDL005C, strain med2, hits give low values
[16] = locus YDL040C, strain nat1, hits give low values
[17] = locus YDR001C, strain nth1, hits give low values
[18] = locus YDR069C, strain doa4, hits give low values
[19] = locus YDR137W, strain rgp1, hits give low values
[20] = locus YDR159W, strain sac3, hits give low values
[21] = locus YDR297W, strain sur2, hits give low values
[22] = locus YDR334W, strain swr1, hits give low values
[23] = locus YDR335W, strain msn5, hits give low values
[24] = locus YDR392W, strain spt3, hits give low values
[25] = locus YEL003W, strain gim4, hits give low values
[26] = locus YEL037C, strain rad23, hits give low values
[27] = locus YEL061C, strain CIN8 (second series), hits give low values
[28] = locus YER015W, strain faa2, hits give low values
[29] = locus YER016W, strain bim1, hits give low values
[30] = locus YER111C, strain swi4, hits give low values
[31] = locus YER155C, strain BEM2 (second series), hits give low values
[32] = locus YFR010W, strain ubp6, hits give low values
[33] = locus YGL167C, strain pmr1, hits give low values
[34] = locus YGL173C, strain kem1, hits give low values
[35] = locus YGL227W, strain vid30, hits give low values
[36] = locus YGL240W, strain doc1, hits give low values
[37] = locus YGL253W, strain hxk2, hits give low values
[38] = locus YHR013C, strain ard1, hits give low values
[39] = locus YHR027C, strain rpn1, hits give low values
[40] = locus YHR030C, strain SLT2, hits give low values
[41] = locus YHR079C, strain IRE1, hits give low values
[42] = locus YHR142W, strain chs7, hits give low values
[43] = locus YJL092W, strain hpr5, hits give low values
[44] = locus YJL095W, strain BCK1 (second series), hits give low values
[45] = locus YJL095W, strain BCK1, hits give low values
[46] = locus YJL115W, strain asf1, hits give low values
[47] = locus YJL129C, strain trk1, hits give low values
[48] = locus YJL154C, strain vps35, hits give low values
[49] = locus YJL164C, strain tpk1, hits give low values
[50] = locus YJL166W, strain qcr8, hits give low values
[51] = locus YJR066W, strain TOR1, hits give low values
[52] = locus YKL160W, strain elf1, hits give low values
[53] = locus YKR026C, strain gcn3, hits give low values
[54] = locus YKR091W, strain srl3, hits give low values
[55] = locus YLL001W, strain dnm1, hits give low values
[56] = locus YLL026W, hits give low values
[57] = locus YLL041C, strain sdh2, hits give low values
[58] = locus YLR027C, strain aat2, hits give low values
[59] = locus YLR113W, strain HOG1, hits give low values
[60] = locus YLR221C, strain rsa3, hits give low values
[61] = locus YLR258W, strain gsy2, hits give low values
[62] = locus YLR262C, strain YPT6 (second series), hits give low values
[63] = locus YLR320W, strain mms22, hits give low values
[64] = locus YLR342W, strain FKS1, hits give low values
[65] = locus YLR357W, strain rsc2, hits give low values
[66] = locus YLR370C, strain arc18, hits give low values
[67] = locus YLR384C, strain iki3, hits give low values
[68] = locus YML120C, strain ndi1, hits give low values
[69] = locus YMR058W, strain fet3, hits give low values
[70] = locus YMR125W, strain sto1, hits give low values
[71] = locus YMR129W, hits give low values
[72] = locus YMR205C, strain PFK2, hits give low values
[73] = locus YMR231W, strain pep5, hits give low values
[74] = locus YNL071W, strain lat1, hits give low values
[75] = locus YNL183C, strain NPR1, hits give low values
[76] = locus YNL209W, strain ssb2, hits give low values
[77] = locus YNL248C, strain rpa49, hits give low values
[78] = locus YNL322C, strain KRE1 (second series), hits give low values
[79] = locus YNR049C, strain mso1, hits give low values
[80] = locus YOR001W, strain rrp6, hits give low values
[81] = locus YOR070C, strain gyp1, hits give low values
[82] = locus YOR080W, strain dia2, hits give low values
[83] = locus YOR083W, strain WHI5, hits give low values
[84] = locus YOR106W, strain vam3, hits give low values
[85] = locus YOR231W, strain MKK1, hits give low values
[86] = locus YOR265W, strain rbl2, hits give low values
[87] = locus YOR270C, strain vph1, hits give low values
[88] = locus YOR290C, strain snf2, hits give low values
[89] = locus YPL051W, strain arl3, hits give low values
[90] = locus YPL078C, strain atp4, hits give low values
[91] = locus YPL106C, strain sse1, hits give low values
[92] = locus YPL240C, strain hsp82, hits give low values
[93] = locus YPL256C, strain CLN2, hits give low values

Measured: normalized growth

CN(C)C(=O)Oc1cc(OC(=O)N(C)C)cc(C(O)CNC(C)(C)C)c1 (centres undefined)
inactive: [1] 1.02 | [2] 1.03 | [3] 1.02 | [4] 1.02 | [5] 1.04 | [6] 1.02 | [7] 1.03 | [8] 1.03 | [9] 1.02 | [10] 1.03 | [11] 1.03 | [12] 1.03 | [13] 1.03 | [14] 1.03 | [15] 1.03 | [16] 1.04 | [17] 1.03 | [18] 1.03 | [19] 1.04 | [20] 1.05 | locus YDR195W, strain ref2 1.02 | [21] 1.02 | [22] 1.04 | [23] 1.03 | [24] 0.947 | [25] 1.02 | [26] 1.03 | [27] 1.03 | [28] 1.03 | [29] 1.04 | [30] 1.03 | [31] 1.03 | [32] 1.03 | [33] 1.03 | [34] 1.04 | [35] 1.04 | [36] 1.03 | [37] 1.03 | [38] 1.02 | [39] 1.04 | [40] 0.977 | [41] 0.991 | [42] 1.02 | [43] 1.02 | [44] 1.03 | [45] 1.01 | [46] 1.03 | [47] 1.04 | [48] 1.03 | [49] 1.01 | [50] 1.02 | locus YJL187C, strain SWE1, hits give low values 1.02 | [51] 0.921 | [52] 1.01 | [53] 1.03 | [54] 1.03 | [55] 1.04 | [56] 1.02 | [57] 1.03 | [58] 1.03 | [59] 1.01 | [60] 1.02 | [61] 1.03 | [62] 1.03 | [63] 1.04 | [64] 1.03 | [65] 1.02 | [66] 1.03 | [67] 1.02 | [68] 1 | [69] 1.03 | [70] 1.04 | [71] 1.02 | [72] 1.05 | [73] 1.03 | [74] 1.03 | [75] 0.934 | [76] 1.02 | [77] 1 | [78] 1.03 | [79] 1.03 | [80] 0.999 | [81] 1.02 | [82] 1.03 | [83] 1.01 | [84] 1.03 | [85] 1.03 | [86] 1.03 | [87] 1.06 | [88] 0.989 | [89] 1.01 | [90] 1.02 | [91] 1.05 | [92] 1.03 | [93] 0.984

[N-]=[N+]=CC(=O)OCC(N)C(=O)O (centres undefined)
inactive: [1] 0.994 | [2] 0.988 | [3] 1.02 | [4] 1.01 | [5] 0.979 | [6] 0.995 | [7] 1.02 | [8] 1.03 | [9] 0.98 | [10] 0.983 | [11] 0.958 | [12] 1.02 | [13] 1 | [14] 1.01 | [15] 0.992 | [16] 1 | [17] 0.995 | [18] 1.03 | [19] 0.99 | [20] 0.978 | locus YDR195W, strain ref2 1.03 | [21] 1.02 | [22] 1 | [23] 1.01 | [24] 0.931 | [25] 1.01 | [26] 1 | [27] 1 | [28] 1.01 | [29] 0.995 | [30] 1 | [31] 1.05 | [32] 1.01 | [33] 1.02 | [34] 1.02 | [35] 1.01 | [36] 1.04 | [37] 0.973 | [38] 1.01 | [39] 0.995 | [40] 0.967 | [41] 0.977 | [42] 0.976 | [43] 1.01 | [44] 1.01 | [45] 0.977 | [46] 1.01 | [47] 1.01 | [48] 1 | [49] 0.985 | [50] 1.05 | [51] 0.936 | [52] 1.02 | [53] 1 | [54] 1.01 | [55] 1.04 | [56] 1.01 | [57] 1 | [58] 1.01 | [59] 0.964 | [60] 0.976 | [61] 0.994 | [62] 1.02 | [63] 0.991 | [64] 1.04 | [65] 1 | [66] 1.01 | [67] 1 | [68] 1 | [69] 1.01 | [70] 0.984 | [71] 0.999 | [72] 1.03 | [73] 1 | [74] 0.992 | [75] 0.937 | [76] 0.989 | [77] 0.976 | [78] 0.999 | [79] 1 | [80] 1.02 | [81] 0.995 | [82] 1.02 | [83] 0.992 | [84] 1.03 | [85] 0.976 | [86] 0.998 | [87] 1.03 | [88] 0.961 | [89] 1.01 | [90] 1.03 | [91] 0.966 | [92] 0.99 | [93] 1
